# Legend:
# [1] = biological target: Mitogen-activated protein kinase kinase kinase kinase 4 (Homo sapiens) (UniProt O95819); details: at 1 µM;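 further: reported figure is an averaged inhibition value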
# [2] = biological target: Dual specificity mitogen-activated protein kinase kinase 1 (Homo sapiens) (UniProt Q02750); details: at 0.1 µM
# [3] = biological target: Dual specificity mitogen-activated protein kinase kinase 1 (Homo sapiens) (UniProt Q02750); details: at 1 µM
# [4] = biological target: Misshapen-like kinase 1 (Homo sapiens) (UniProt Q8N4C8); details: at 0.1 µM
# Sequence of Misshapen-like kinase 1 (Homo sapiens) (Q8N4C8 whole entry, looked up): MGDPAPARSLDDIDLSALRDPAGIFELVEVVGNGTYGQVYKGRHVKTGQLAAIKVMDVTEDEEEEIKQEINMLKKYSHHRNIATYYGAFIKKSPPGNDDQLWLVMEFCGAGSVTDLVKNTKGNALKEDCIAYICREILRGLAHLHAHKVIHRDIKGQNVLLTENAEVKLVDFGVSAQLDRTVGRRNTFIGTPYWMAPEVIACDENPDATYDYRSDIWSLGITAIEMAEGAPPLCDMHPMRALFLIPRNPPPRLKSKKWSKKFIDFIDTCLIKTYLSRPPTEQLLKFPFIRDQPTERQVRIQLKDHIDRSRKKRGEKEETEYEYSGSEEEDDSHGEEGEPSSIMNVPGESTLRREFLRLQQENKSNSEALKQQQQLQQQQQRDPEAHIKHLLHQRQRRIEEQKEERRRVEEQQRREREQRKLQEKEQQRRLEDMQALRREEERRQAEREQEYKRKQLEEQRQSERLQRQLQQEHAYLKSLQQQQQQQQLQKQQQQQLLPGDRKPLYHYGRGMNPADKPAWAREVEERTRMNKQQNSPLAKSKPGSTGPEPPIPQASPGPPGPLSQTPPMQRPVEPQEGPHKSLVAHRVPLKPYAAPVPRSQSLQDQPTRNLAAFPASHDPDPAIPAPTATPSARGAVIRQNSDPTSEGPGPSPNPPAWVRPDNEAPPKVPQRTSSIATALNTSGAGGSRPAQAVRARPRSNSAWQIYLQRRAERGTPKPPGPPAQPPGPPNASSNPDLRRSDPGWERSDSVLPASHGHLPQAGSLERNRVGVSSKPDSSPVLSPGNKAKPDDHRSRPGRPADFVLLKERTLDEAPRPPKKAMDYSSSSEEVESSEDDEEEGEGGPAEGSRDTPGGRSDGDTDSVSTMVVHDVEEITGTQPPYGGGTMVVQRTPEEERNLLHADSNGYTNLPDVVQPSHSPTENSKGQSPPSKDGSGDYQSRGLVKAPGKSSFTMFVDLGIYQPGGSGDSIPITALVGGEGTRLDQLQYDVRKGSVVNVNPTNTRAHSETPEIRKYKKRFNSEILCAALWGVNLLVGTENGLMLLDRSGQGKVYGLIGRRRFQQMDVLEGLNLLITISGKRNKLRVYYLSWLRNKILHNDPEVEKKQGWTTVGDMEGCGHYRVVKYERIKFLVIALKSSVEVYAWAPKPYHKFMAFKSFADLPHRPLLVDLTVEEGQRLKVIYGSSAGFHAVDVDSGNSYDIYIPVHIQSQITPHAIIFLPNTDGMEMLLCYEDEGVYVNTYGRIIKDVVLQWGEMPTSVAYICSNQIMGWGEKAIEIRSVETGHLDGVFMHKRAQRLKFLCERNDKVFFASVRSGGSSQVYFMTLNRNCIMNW
# [5] = biological target: Misshapen-like kinase 1 (Homo sapiens) (UniProt Q8N4C8); details: at 1 µM
# [6] = biological target: T1, Serine/threonine-protein kinase 4 (Homo sapiens) (UniProt Q13043); details: at 0.1 µM
# T1 sequence (whole entry): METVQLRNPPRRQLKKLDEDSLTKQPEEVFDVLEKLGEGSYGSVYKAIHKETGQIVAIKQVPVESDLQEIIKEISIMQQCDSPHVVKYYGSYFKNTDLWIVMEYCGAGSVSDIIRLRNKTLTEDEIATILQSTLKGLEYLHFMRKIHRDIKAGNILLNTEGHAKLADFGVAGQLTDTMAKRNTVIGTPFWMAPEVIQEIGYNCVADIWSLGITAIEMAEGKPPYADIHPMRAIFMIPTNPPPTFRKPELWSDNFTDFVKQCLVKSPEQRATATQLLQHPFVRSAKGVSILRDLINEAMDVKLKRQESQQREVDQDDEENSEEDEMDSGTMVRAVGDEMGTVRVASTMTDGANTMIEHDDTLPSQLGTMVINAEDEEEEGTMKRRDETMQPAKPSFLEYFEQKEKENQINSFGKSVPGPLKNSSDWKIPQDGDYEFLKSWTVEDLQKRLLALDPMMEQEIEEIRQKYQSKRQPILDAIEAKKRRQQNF
# [7] = biological target: T1, Serine/threonine-protein kinase 4 (Homo sapiens); details: at 1 µM
# [8] = biological target: T2, Serine/threonine-protein kinase 3 (Homo sapiens) (UniProt Q13188); details: at 0.1 µM
# T2 sequence (whole entry): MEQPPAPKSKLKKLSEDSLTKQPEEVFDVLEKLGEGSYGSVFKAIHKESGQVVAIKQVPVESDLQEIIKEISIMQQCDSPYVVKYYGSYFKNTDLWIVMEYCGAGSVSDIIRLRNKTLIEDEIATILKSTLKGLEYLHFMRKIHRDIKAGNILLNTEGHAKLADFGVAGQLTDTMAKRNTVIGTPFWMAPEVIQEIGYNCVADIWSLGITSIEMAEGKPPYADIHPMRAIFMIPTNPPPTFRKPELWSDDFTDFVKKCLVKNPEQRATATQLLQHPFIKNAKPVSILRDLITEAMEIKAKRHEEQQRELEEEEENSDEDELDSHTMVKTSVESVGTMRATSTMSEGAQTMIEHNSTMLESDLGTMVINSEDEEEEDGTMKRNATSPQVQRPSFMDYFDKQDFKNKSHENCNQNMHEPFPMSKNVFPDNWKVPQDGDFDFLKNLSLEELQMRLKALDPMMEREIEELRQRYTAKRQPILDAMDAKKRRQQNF
# [9] = biological target: T2, Serine/threonine-protein kinase 3 (Homo sapiens); details: at 1 µM
# [10] = biological target: Serine/threonine-protein kinase 26 (Homo sapiens) (UniProt Q9P289); details: at 0.1 µM
# Sequence of Serine/threonine-protein kinase 26 (Homo sapiens) (Q9P289 2-416 limits assumed): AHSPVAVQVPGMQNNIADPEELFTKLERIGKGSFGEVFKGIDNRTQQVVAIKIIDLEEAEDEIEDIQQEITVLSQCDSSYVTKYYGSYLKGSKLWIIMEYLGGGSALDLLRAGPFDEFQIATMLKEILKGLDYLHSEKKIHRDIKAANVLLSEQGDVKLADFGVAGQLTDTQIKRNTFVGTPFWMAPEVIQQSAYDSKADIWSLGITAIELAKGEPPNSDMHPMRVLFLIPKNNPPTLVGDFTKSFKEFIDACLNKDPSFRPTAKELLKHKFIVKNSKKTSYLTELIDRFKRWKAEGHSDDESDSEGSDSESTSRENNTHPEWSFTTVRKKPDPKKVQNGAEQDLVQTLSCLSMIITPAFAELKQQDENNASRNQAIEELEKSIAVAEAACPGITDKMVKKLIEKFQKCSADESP
# [11] = biological target: Serine/threonine-protein kinase 26 (Homo sapiens) (UniProt Q9P289); details: at 1 µM
# [12] = biological target: Serine/threonine-protein kinase PAK 1 (Homo sapiens) (UniProt Q13153); details: at 0.1 µM
# Sequence of Serine/threonine-protein kinase PAK 1 (Homo sapiens) (Q13153 whole entry): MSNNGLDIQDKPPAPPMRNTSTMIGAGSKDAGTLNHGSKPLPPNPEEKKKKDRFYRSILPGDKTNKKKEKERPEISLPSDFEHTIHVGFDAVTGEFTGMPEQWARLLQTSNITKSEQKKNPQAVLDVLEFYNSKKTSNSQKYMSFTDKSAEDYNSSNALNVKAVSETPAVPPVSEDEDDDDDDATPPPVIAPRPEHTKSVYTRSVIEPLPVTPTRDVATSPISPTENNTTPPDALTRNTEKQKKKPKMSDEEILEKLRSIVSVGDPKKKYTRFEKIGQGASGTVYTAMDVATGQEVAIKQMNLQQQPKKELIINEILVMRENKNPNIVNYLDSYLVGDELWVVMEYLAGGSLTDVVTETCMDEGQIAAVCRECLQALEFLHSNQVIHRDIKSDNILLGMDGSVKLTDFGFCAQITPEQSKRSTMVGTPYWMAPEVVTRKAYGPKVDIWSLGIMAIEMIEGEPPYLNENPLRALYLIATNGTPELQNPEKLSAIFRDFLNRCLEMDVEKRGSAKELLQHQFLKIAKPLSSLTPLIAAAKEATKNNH
# [13] = biological target: Serine/threonine-protein kinase PAK 1 (Homo sapiens) (UniProt Q13153); details: at 1 µM
# [14] = biological target: Serine/threonine-protein kinase PAK 2 (Homo sapiens) (UniProt Q13177); details: at 0.1 µM
# Sequence of Serine/threonine-protein kinase PAK 2 (Homo sapiens) (Q13177 whole entry): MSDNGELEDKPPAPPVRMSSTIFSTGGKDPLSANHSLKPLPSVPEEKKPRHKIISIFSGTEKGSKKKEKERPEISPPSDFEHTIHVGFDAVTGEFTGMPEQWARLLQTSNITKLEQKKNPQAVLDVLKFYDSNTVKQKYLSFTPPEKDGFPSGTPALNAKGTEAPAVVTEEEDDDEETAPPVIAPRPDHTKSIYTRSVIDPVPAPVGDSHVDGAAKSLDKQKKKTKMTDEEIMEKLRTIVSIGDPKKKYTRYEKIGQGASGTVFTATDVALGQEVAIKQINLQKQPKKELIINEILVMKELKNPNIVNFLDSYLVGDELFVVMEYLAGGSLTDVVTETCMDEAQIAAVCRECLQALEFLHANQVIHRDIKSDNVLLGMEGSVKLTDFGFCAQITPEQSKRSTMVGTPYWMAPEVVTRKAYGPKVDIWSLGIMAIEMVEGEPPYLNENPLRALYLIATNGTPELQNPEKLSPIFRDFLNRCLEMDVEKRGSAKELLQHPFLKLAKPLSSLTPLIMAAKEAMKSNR
# [15] = biological target: Serine/threonine-protein kinase PAK 2 (Homo sapiens) (UniProt Q13177); details: at 1 µM
# [16] = biological target: Serine/threonine-protein kinase PAK 3 (Homo sapiens) (UniProt O75914); details: at 0.1 µM
# Sequence of Serine/threonine-protein kinase PAK 3 (Homo sapiens) (O75914 whole entry, looked up): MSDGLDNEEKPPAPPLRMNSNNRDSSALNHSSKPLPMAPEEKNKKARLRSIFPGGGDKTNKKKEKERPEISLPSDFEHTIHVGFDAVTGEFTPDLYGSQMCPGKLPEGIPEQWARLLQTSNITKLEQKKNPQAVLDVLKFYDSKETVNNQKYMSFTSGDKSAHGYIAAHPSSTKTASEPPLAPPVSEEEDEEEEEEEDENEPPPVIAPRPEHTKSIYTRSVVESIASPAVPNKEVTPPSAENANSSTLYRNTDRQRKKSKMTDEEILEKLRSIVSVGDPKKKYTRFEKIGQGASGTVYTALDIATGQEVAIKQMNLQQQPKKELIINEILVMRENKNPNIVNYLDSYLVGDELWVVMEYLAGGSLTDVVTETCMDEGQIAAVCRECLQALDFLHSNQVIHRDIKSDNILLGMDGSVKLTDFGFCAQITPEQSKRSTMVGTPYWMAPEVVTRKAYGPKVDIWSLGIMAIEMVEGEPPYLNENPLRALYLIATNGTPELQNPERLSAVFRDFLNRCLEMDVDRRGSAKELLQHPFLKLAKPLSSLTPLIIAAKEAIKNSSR
# [17] = biological target: Serine/threonine-protein kinase PAK 3 (Homo sapiens) (UniProt O75914); details: at 1 µM
# [18] = biological target: Serine/threonine-protein kinase PAK 5 (Homo sapiens) (UniProt Q9P286); details: at 0.1 µM
# Sequence of Serine/threonine-protein kinase PAK 5 (Homo sapiens) (Q9P286 whole entry, looked up): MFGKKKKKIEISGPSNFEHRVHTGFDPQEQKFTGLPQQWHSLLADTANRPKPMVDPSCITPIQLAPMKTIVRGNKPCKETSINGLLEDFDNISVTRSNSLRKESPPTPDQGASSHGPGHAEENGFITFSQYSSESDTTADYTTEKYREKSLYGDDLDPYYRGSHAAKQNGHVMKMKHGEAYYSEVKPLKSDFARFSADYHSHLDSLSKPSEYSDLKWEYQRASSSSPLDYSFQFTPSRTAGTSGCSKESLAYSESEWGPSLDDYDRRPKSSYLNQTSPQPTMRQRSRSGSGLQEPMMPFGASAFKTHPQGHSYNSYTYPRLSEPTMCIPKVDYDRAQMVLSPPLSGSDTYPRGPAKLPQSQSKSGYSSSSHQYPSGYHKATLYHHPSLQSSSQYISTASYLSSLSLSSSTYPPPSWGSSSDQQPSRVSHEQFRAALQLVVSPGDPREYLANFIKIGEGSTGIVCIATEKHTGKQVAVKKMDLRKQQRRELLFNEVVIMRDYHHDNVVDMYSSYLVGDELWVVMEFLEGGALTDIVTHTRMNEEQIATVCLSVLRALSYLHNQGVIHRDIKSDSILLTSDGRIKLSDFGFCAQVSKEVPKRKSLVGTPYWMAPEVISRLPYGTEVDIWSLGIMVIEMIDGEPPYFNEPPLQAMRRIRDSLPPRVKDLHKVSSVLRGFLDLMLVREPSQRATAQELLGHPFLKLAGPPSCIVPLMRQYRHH
# [19] = biological target: Serine/threonine-protein kinase PAK 5 (Homo sapiens) (UniProt Q9P286); details: at 1 µM
# [20] = biological target: Serine/threonine-protein kinase PAK 6 (Homo sapiens) (UniProt Q9NQU5); details: at 0.1 µM;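 further: mean PAK6 inhibition reported from the GSK PKIS screen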
# Sequence of Dual specificity mitogen-activated protein kinase kinase 1 (Homo sapiens) (Q02750 whole entry): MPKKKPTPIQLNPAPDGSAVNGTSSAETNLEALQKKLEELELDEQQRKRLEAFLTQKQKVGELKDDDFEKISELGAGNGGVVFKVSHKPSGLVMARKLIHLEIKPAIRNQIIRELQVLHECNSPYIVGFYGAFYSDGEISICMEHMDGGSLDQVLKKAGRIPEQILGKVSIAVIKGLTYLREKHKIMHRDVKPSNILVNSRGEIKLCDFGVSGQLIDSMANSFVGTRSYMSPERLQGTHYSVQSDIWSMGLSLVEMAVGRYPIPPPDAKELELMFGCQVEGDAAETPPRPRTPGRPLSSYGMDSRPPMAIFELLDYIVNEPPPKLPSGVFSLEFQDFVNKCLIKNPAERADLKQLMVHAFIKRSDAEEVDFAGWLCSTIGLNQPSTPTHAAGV
SMILES,inhibition [1] [%],inhibition [2] [%],inhibition [3] [%],inhibition [4] [%],inhibition [5] [%],inhibition [6] [%],inhibition [7] [%],inhibition [8] [%],inhibition [9] [%],inhibition [10] [%],inhibition [11] [%],inhibition [12] [%],inhibition [13] [%],inhibition [14] [%],inhibition [15] [%],inhibition [16] [%],inhibition [17] [%],inhibition [18] [%],inhibition [19] [%],inhibition [20] [%]
COc1cc(N2CCN(C(C)C)CC2)ccc1Nc1nc(Nc2ccc(F)cc2C(N)=O)c2cc[nH]c2n1,68.1,2.21,15.6,14.2,55,5.27,25.2,4.27,10.3,0.23,2.73,3.63,7.46,0.48,2.24,2.9,6.18,8.18,27.4,-5.81
CC(=O)NCc1cccc(C#Cc2cncnc2Nc2ccc(OCc3cccc(F)c3)c(Cl)c2)c1,7.74,1.45,1.08,2.48,8.64,1.57,5.79,0.67,3.55,-0.27,2.49,4.19,4.46,-0.34,-0.13,-0.22,0.22,2.64,-5.66,3.99
O=C(Nc1n[nH]c2cc(-c3ccc(F)cc3)ccc12)C1CC1,70.1,3.48,3.42,16.2,56,2.34,4.72,2.91,4.55,-1.43,-1.27,5.64,5.57,1.33,0.78,3.25,3.1,4.4,-1.87,2.33
COC(=O)Nc1nc2ccc(S(=O)(=O)c3ccc(NC(=O)Nc4cc(C(F)(F)F)ccc4F)cc3)cc2[nH]1,6.09,2.83,2.72,5.17,8.15,3.71,4.43,4,3.06,0.89,-2.57,5.36,4.48,2.17,1.9,2.62,3.11,-4.37,-3.51,-3.27
COc1ccc2[nH]c3c4[nH]c5ccc(OC)cc5c4c4c(c3c2c1)C(=O)NC4=O,88.4,4.86,7.06,81.3,84.8,13,42,14.2,42.4,4.27,14,5.41,7.72,1.43,3.51,4,5.61,5.43,4.46,4.49
CCN(CC)S(=O)(=O)c1ccc(OC)c(Nc2ncc(-c3ccccc3)o2)c1,7.43,-0.08,0.32,4.58,7.11,6.37,11,7,9.26,0.95,2.13,-1.78,3.9,-0.97,0.12,0.22,1.76,8.61,-0.8,5.19
N#Cc1c(NC(=O)c2ccc(F)cc2)sc2c1CCCC2,5.3,1.23,1.68,2.23,4.89,-0.35,2.59,0.16,3.36,-0.1,2.43,-0.82,3.8,0.64,0.15,1.5,1.26,-0.93,-0.51,-7.52
